Source: PubChem BioAssay
Values without a mark were called inactive. Where a call stands in place of a potency, no number is given. For some assays here: Potency and affinity values are given separately. The source made the active and inactive calls. Unless noted, the rule behind the calls is not given here.

Columns and labels:
[1] = antimalarial activity against Dd2 strain (AID 2302;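 active = growth inhibition above 50% at the single 2 µM test dose, taken to imply half-maximal potency below 2 µM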); conditions: P. falciparum Dd2 in RBCs, LDH growth readout, 72 h; at 2 µM; active compounds read high
[2] = HepG2 cytotoxicity, primary screen, cytotoxicity control for P. falciparum antimalarial project, cell-based, ATP luminescence (AID 2303;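 active = inhibition above 50%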); conditions: HepG2 viability, 24-48 h, at 10 µM, active compounds read high
[3] = biological target: L-lactate dehydrogenase (Plasmodium falciparum (isolate CDC / Honduras)) (UniProt Q27743); assay: PfLDH activity inhibition – cell lysate, 3D7 strain, counter-screen for P. falciparum growth inhibition project (AID 2304); conditions: P. falciparum 3D7 crude extract, LDH APAD/NBT absorbance; at 2 µM; active compounds read high
[4] = inhibition of 3D7 malaria parasite growth – strain 3D7 (AID 2306); conditions: P. falciparum 3D7 erythrocytic growth, LDH absorbance, 72 h; at 2 µM; active compounds read high
[5] = biological target: Calcium-dependent protein kinase 1 (Plasmodium falciparum (isolate 3D7)) (UniProt P62344); assay: PfCDPK1 kinase inhibitors, biochemical, TCAMS library (AID 1159585; cut-off not given, nearly all actives have IC50 up to about 0.98 µM;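 note: inhibitors leave more ATP so luminescence rises with inhibition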); conditions: recombinant PfCDPK1, Kinase-Glo ATP depletion luminescence
[6] = biological target: Plasmodium falciparum protein kinase 6 (PK6, PF3D7_1337100) (UniProt Q8IDW1); assay: PfPK6 kinase inhibitors, biochemical, TCAMS library (AID 1159586); conditions: recombinant PfPK6, Kinase-Glo ATP depletion luminescence
[7] = biological target: Protein kinase 7 (PK7), Plasmodium falciparum 3D7 (PF3D7_0213400) (UniProt Q7YTF7); assay: inhibition of Plasmodium PK7 catalytic activity – biochemical, TCAMS antimalarial set, Kinase-Glo luminescence (AID 1159587); conditions: recombinant PfPK7, Kinase-Glo ATP depletion luminescence
[8] = biological target: Calcium-dependent protein kinase 4 (Plasmodium falciparum (isolate 3D7)) (UniProt Q8IBS5); assay: PfCDPK4 kinase inhibitors, biochemical, TCAMS library (AID 1159588; cut-off not given, nearly all actives have IC50 up to about 0.91 µM); conditions: recombinant PfCDPK4, Kinase-Glo ATP depletion luminescence
Sequence of Calcium-dependent protein kinase 4 (Plasmodium falciparum (isolate 3D7)) (Q8IBS5 whole entry, looked up): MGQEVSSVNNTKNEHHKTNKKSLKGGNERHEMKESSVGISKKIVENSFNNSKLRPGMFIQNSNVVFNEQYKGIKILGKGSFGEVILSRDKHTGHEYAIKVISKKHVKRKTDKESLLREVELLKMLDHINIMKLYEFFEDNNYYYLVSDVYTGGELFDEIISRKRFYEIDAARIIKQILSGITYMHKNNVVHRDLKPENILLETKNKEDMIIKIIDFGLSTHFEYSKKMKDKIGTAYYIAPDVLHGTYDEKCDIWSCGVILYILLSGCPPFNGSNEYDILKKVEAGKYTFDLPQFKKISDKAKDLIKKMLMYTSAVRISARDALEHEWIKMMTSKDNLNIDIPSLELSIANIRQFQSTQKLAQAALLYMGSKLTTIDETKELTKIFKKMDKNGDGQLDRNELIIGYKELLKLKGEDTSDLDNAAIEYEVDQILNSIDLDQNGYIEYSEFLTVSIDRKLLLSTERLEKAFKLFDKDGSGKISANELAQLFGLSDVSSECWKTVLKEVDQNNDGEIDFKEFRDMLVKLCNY

Sequence of Protein kinase 7 (PK7), Plasmodium falciparum 3D7 (PF3D7_0213400) (Q7YTF7 1-343): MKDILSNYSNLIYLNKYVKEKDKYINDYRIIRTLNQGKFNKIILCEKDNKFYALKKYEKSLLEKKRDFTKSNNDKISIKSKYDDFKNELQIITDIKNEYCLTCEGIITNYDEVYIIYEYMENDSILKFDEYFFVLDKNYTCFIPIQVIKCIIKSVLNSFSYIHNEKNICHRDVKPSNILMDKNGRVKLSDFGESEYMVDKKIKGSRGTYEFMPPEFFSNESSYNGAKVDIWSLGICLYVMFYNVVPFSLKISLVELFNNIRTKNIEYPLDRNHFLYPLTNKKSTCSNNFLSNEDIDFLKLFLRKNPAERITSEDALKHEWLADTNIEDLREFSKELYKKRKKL
Sequence of L-lactate dehydrogenase (Plasmodium falciparum (isolate CDC / Honduras)) (Q27743 whole entry, looked up): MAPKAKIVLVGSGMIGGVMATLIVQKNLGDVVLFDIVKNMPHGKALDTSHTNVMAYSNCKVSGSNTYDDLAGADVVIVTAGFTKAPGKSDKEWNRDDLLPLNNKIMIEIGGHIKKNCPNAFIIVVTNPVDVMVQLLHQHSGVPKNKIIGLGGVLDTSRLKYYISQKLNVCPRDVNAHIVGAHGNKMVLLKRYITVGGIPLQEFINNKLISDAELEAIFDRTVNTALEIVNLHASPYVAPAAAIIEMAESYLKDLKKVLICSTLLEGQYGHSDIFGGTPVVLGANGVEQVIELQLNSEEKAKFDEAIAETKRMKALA
Sequence of Plasmodium falciparum protein kinase 6 (PK6, PF3D7_1337100) (Q8IDW1 1-305): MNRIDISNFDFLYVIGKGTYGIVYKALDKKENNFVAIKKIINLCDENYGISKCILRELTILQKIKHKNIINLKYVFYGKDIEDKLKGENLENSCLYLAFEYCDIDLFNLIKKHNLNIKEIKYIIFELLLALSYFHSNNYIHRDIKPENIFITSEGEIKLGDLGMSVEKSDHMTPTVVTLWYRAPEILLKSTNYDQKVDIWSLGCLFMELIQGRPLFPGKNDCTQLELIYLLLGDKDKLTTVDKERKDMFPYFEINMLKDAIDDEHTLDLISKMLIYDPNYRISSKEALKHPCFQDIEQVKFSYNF
Sequence of Calcium-dependent protein kinase 1 (Plasmodium falciparum (isolate 3D7)) (P62344 whole entry, looked up): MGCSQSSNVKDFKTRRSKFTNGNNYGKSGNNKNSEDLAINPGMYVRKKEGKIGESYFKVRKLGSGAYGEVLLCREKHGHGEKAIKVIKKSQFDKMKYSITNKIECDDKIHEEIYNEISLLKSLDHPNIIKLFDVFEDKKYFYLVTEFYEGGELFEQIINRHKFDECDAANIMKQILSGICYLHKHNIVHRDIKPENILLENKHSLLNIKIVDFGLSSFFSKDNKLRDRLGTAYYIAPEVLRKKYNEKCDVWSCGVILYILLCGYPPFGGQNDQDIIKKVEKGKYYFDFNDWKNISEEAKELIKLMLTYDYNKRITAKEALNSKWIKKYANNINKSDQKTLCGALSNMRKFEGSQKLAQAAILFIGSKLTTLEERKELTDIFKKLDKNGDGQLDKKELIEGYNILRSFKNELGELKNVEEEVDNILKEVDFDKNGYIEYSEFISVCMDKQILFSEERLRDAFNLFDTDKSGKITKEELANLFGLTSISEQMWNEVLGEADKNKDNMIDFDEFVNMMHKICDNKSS

SMILES | growth inhibition [1] | inhibition [2] | inhibition [3] [%] | growth inhibition [4] | outcome [5] | outcome [6] | outcome [7] | outcome [8]
O=C(NCCCN(Cc1ccc(F)cc1)c1ccccn1)C(c1cc2ccccc2o1)N1CCN(C(c2ccccc2)c2ccccc2)CC1 (stereo not given) | 53% (active) | 14% | 1 | 97% (active) | inactive | inactive | inactive | inactive
CCNc1cc(C(=O)N[C@@H](Cc2ccccc2)[C@H](O)CN[C@H](C)C(C)(C)C)cc(N2CCCCS2(=O)=O)c1 | 41% | 4% | -2 | 95% (active) | inactive | inactive | inactive | inactive
Cc1cccc2[nH]c(-c3ccc(-c4cccc(CNCCCN5CCCC5=O)c4)s3)nc12 | 26% | 14% | -9 | 101% (active) | inactive | inactive | inactive | inactive
CC(C)COc1ccc(Cl)cc1Cc1ccc(-c2nc3ccc(C(F)(F)F)cc3[nH]2)o1 | 51% (active) | 14% | 5 | 97% (active) | inactive | inactive | inactive | inactive
CN1CCC(NCCS(=O)(=O)c2cccc(Nc3ccc(-c4cccc(F)c4)cn3)c2)CC1 | -3% | 27% | 5 | 99% (active) | inactive | inactive | inactive | inactive
COc1cc(NC(=O)c2sc(-c3ccc(Cl)cc3)cc2NC(=O)N2CCCC2)ccc1OCCN1CCCC1 | 61% (active) | 22% | 0 | 101% (active) | inactive | inactive | inactive | inactive
Oc1ccccc1CN1CCCC(COC(c2ccc(F)cc2)c2ccc(F)cc2)C1 (stereo not given) | 98% (active) | 19% | 1 | 97% (active) | inactive | inactive | inactive | inactive
O=C(Nc1ccc(Cl)cc1)c1cccc(S(=O)(=O)NC2CCN(CC3CCCCC3)C2)c1 (stereo not given) | 41% | 80% (active) | -2 | 90% (active) | inactive | inactive | inactive | inactive
CCCc1cc(OC)c(C[C@H]2c3cc(O)c(Cl)cc3CCN2C)cc1OC | 98% (active) | -3% | -6 | 97% (active) | inactive | inactive | inactive | inactive
CC(C)(C)c1ccc2nc(-c3ccc(C(=O)NCCCc4ccccc4)cc3)[nH]c2c1 | 14% | 11% | 5 | 95% (active) | inactive | inactive | inactive | inactive
CCC[C@@H]([C@@H](CC1CCCCC1)C(=O)N[C@H](C(=O)Nc1nccs1)C(C)(C)SCCNC(=O)OCc1ccccn1)N(O)C=O | 96% (active) | 17% | -5 | 99% (active) | inactive | inactive | inactive | inactive
O=C(Nc1cccc(-c2csc(-c3nc4ccccc4[nH]3)c2)c1)c1ccoc1 | 67% (active) | 36% | 1 | 96% (active) | inactive | inactive | inactive | inactive
O=C(c1cccs1)N(Cc1cccc(-c2ccc(CNCCc3ccccc3)cc2)c1)C1CCN(Cc2ccccc2)CC1 | 76% (active) | 3% | -3 | 95% (active) | inactive | inactive | inactive | inactive
Cc1cc(S(=O)(=O)N2CCCCC(c3ccc(C(F)(F)F)cc3)=N2)c(Cl)cc1Cl | 97% (active) | 17% | 0 | 97% (active) | inactive | inactive | inactive | inactive
NCC(=O)Nc1cccc(Nc2nccc(-c3c(-c4cccc(NC(=O)c5ccccc5)c4)nn4ccccc34)n2)c1 | 87% (active) | 45% | 0 | 96% (active) | inactive | inactive | inactive | inactive
O=C1COC(c2ccccc2)(c2ccccc2)CN1CC1CCN(Cc2ccc(O)cc2Cl)C1 (stereo not given) | 81% (active) | 53% (active) | 2 | 85% (active) | inactive | inactive | inactive | inactive
CC1(C)N=C(N)N=C(N)N1OCc1ccc2ccccc2c1 | 97% (active) | 65% (active) | -9 | 94% (active) | inactive | inactive | inactive | inactive
COc1ccc(N2CCc3c(-c4cccc5cnccc45)cc(C)nc32)c(C)c1 | -12% | 20% | 0 | 96% (active) | inactive | inactive | inactive | inactive
O=C(c1cccc(-c2ccc(-c3nc4ccc(C(F)(F)F)cc4[nH]3)cc2)c1)N1CCCCC1CN1CCC(O)C1 (stereo not given) | 101% (active) | 19% | 4 | 92% (active) | inactive | inactive | inactive | inactive
Clc1ccc(Nc2nc(NCc3ccccc3)nc(N/N=C/c3ccccn3)n2)cc1 | 91% (active) | 41% | 3 | 99% (active) | inactive | inactive | inactive | inactive

SMILES | growth inhibition [1] | inhibition [2] | inhibition [3] [%] | growth inhibition [4] | outcome [5] | outcome [6] | outcome [7] | outcome [8]
CC[C@H](NC(=O)c1c(CCCN2CCN(c3ccccc3)CC2)c(-c2ccccc2)nc2cc(O)ccc12)c1ccccc1 | 97% (active) | 12% | 6 | 96% (active) | inactive | inactive | inactive | inactive
C=CCOC(=O)N1CCC(CNCc2cccc(-c3ccc(-c4nc5c(C)cccc5[nH]4)cc3)c2)C1 (stereo not given) | 82% (active) | 24% | 1 | 103% (active) | inactive | inactive | inactive | inactive
FC(F)(F)c1ccc2nc(-c3cccc(-c4ccc(CNCCN5CCNCC5)cc4)c3)[nH]c2c1 | 0% | 17% | 4 | 96% (active) | inactive | inactive | inactive | inactive
COc1cccc(C2=CC(c3ccccc3)n3ncc(C(=O)Nc4ccc(Cl)cc4)c3N2)c1 (stereo not given) | 28% | 7% | -1 | 88% (active) | inactive | inactive | inactive | inactive
COc1ccc(-c2ccc(CNC(=O)c3cccc(C#N)c3)c(F)c2)cc1CN1CCCN(C)CC1 | 30% | 8% | -4 | 99% (active) | inactive | inactive | inactive | inactive
CC(=O)N(Cc1nc(-c2cc(Cl)c(Cl)s2)cs1)c1c(C)cccc1C | 95% (active) | 5% | 3 | 98% (active) | inactive | inactive | inactive | inactive
CC(C)CNCc1ccc(-c2ccc(CN(CCCN3CCN(C)CC3)C(=O)CCC3CCCC3)cc2)cc1 | 87% (active) | 50% (active) | 5 | 96% (active) | inactive | inactive | inactive | inactive
O=C(c1ccc(-c2ccc(-c3nc4ccc(C(F)(F)F)cc4[nH]3)s2)cc1)N1CCCCC1CN1CCC(O)C1 (stereo not given) | 80% (active) | 90% (active) | 3 | 92% (active) | inactive | inactive | inactive | inactive
CN1CCN(CCCN(Cc2cccc(-c3ccc(CNC4CCCC4)cc3)c2)C(=O)/C=C/c2ccccc2)CC1 | 96% (active) | 62% (active) | -2 | 98% (active) | inactive | inactive | inactive | inactive
O=C(/C=C/c1ccc(Cl)c(Cl)c1)N1CCN(C(=O)Nc2ccc(C(F)(F)F)cc2)CC1 | 101% (active) | 47% | 4 | 98% (active) | inactive | inactive | inactive | inactive
Oc1cc(Nc2ccnc3cc(-c4ccc(CN5CCCCC5)o4)c(Cl)cc23)c(Cl)cc1F | 64% (active) | -10% | -5 | 102% (active) | inactive | inactive | inactive | inactive
Cc1ccc(NC(=O)c2ccc(NCCCN3CC(C)CC(C)C3)c([N+](=O)[O-])c2)cc1F (stereo not given) | 85% (active) | 18% | -8 | 101% (active) | inactive | inactive | inactive | inactive
O=C(c1ccc(Cl)c(Cl)c1)N1CCc2c([nH]c3ccccc23)C1CN1CCCC1 (stereo not given) | 16% | 83% (active) | 2 | 94% (active) | inactive | inactive | inactive | inactive
COc1ccc(-c2nc(NC(=O)CSc3ccc([N+](=O)[O-])cc3)sc2C)cc1 | 100% (active) | -6% | -1 | 101% (active) | inactive | inactive | inactive | inactive
C[C@H](Cc1ccc(OCCCCCCOc2ccc(C[C@@H](C)NC(=O)[C@H](O)c3cccc(Cl)c3)cc2)cc1)NC[C@H](O)c1cccc(Cl)c1 | 99% (active) | 39% | -3 | 99% (active) | inactive | inactive | inactive | inactive
Cc1ccc2[nH]c(C)c(Br)c(=O)c2c1 | 84% (active) | -4% | -5 | 95% (active) | inactive | inactive | inactive | inactive
c1cc(CN2CCN(CCN3CCOCC3)CC2)cc(-c2ccc(-c3nc4ccccc4[nH]3)cc2)c1 | 100% (active) | 23% | -8 | 100% (active) | inactive | inactive | inactive | inactive
CCOc1ccc2c(NN=Cc3cccc(OC)c3OC)cc(C)nc2c1 | 85% (active) | 4% | 3 | 102% (active) | inactive | inactive | inactive | inactive
O=C(Nc1cccc(F)c1)N(Cc1ccc(-c2ccc(CN3CCNCC3)cc2)cc1)C1CCN(Cc2ccccc2)CC1 | 53% (active) | 18% | 0 | 101% (active) | inactive | inactive | inactive | inactive
O=S(=O)(Nc1ccc2nccc(N3CCNCC3)c2c1)c1ccc(-c2ccccc2)cc1 | -1% | -3% | -2 | 101% (active) | inactive | inactive | inactive | inactive
